Screening results: PubChem BioAssay, National Center for Advancing Translational Sciences (NCATS)
Mito fusion yeast – inhibitors of mitochondrial division or activators of mitochondrial fusion | S. cerevisiae fusion-defective mutant growth rescue, CellTiterGlo 48 h | Potency, µM (series often up to 46.1 µM), inactives show at the top dose growth rescue (activation), hits mostly activators | hit rate 0.23% among 320,000 | AID 485298; also: potency is read from the fitted curve at half-maximal effect; % of control where 0% means no effect; nearly all actives have a fitted effect of over 45% in size
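Read-out: ATP-based luminescence (CellTiterGlo, 10 min ambient) reporting growth of fusion-defective ts yeast after 48 hours at 37C on glycerol/ethanol YPEG medium in the presence of compound.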
TrxR1 substrate – is turned over as a substrate by rat TrxR1 | Potency, µM (highest dose often 114 µM), without a hit: at the highest dose activity change, negative = substrate turnover | hit rate 0.01% among 390,000 | purified TrxR1 substrate turnover, NADPH consumption readout | AID 588456; also: potency is read from the fitted curve at half-maximal effect; % is scaled to controls: 0 for no effect and ±100 for the full control effect; nearly all actives have a fitted effect of over 50% in size
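Rat TrxR1, dispensed at 90 nM, was prereduced with 400 uM NADPH (final) for 5 min at ~22 deg C, then incubated with compound 15 min before 400 uM selenite. A first-read NADPH fluorescence drop versus no-compound background flagged substrates.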
TrxR1 inh-1 – inhibitors of rat thioredoxin reductase 1. O89049. recombinant rTrxR1, NADPH fluorescence consumption, selenite substrate. Potency, µM (highest dose often 114 µM), for inactives: at the highest dose activity change, negative = inhibition, actives largely listed as inhibitors. hit rate 1% among 390,000. AID 588453; also: potency is read from the fitted curve at half-maximal effect; % is scaled to controls: 0 for no effect and ±100 for the full control effect; nearly all actives have a fitted effect of over 65% in size
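Rat TrxR1 (90 nM in the dispensed reagent) was pre-reduced with 400 uM NADPH for 5 min at room temperature, then incubated with compound for 15 min. After 400 uM selenite was added, NADPH fluorescence (Ex 340/Em 450 nm) was followed for 8 min.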
IDH1 R132H inh – human IDH1 R132H inhibition; O75874; IDH1-R132H enzyme, NADPH consumption, diaphorase/resazurin fluorescence; Potency, µM (doses to about 76.6 µM), for inactives: top-dose activity change, negative = inhibition, hits mostly inhibitors; hit rate 0.093% among 390,000; AID 602179; also: potency is read from the fitted curve at half-maximal effect; % is scaled to controls: 0 for no effect and ±100 for the full control effect; nearly all actives have a fitted effect of over 65% in size
Target sequence (O75874 whole entry R132H, stated change not applied): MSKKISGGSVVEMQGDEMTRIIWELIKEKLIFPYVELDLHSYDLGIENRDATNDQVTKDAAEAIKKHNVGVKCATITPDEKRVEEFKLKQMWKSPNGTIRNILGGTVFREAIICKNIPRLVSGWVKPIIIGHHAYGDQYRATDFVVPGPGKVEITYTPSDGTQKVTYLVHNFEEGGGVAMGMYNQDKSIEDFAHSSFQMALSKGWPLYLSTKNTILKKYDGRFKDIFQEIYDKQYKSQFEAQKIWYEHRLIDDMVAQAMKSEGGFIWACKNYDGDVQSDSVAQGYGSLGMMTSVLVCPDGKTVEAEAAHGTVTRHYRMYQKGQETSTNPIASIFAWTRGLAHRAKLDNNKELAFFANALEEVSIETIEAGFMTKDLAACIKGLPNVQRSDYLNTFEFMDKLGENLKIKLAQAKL
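IDH1-R132H (0.5 ug/mL dispensed) in pH 7.5 Tris buffer was preincubated 30 min with compound, then given a substrate mix of 0.016 mM NADPH and 2 mM alpha-KG for 80 min at room temperature; remaining NADPH was read by diaphorase/resazurin fluorescence.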
Nrf2 block – Nrf2 pathway inhibition; A549 ARE-Fluc reporter, luciferase luminescence, 18-24 h; Potency, µM (series often up to 46 µM), without a hit: at the top dose activity change, negative = inhibition, hits mostly inhibitors; hit rate 2.1% among 360,000; also: potency is read from the fitted curve at half-maximal effect; % is scaled to controls: 0 for no effect and ±100 for the full control effect; nearly all actives have a fitted effect of over 60% in size
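In this cell-based qHTS, ARE-driven firefly luciferase in A549 cells reports Nrf2 activity; the luminescent signal after BugLite lysis is the measured value, with a prior CellTiter-Fluor read for cell health.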
A549 tox-1 – kills or reduces viability of A549 cells in Nrf2 counter-screen; A549 ARE-Fluc cells, CellTiter-Fluor viability, 18-24 h; Potency, µM (series often up to 46 µM), for inactives: at the highest dose activity change, negative = cytotoxicity, most hits filed as inhibitors; hit rate 0.16% among 390,000; AID 504648; also: potency is read from the fitted curve at half-maximal effect; % is scaled to controls: 0 for no effect and ±100 for the full control effect
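A549 ARE-Fluc cells in 5% FBS OPTI-MEM, 5000 cells/well, rested 2 h then exposed to compounds in concentration-response for 18-24 h at 37 °C. Viability by CellTiter-Fluor fluorescence (Ex 405/Em 525) after 30 min; luciferase luminescence (BugLite, 15 min, RT) read afterwards.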
FLuc counter 3 – firefly luciferase inhibition, Nrf2 hit validation | shares compounds with Nrf2 block | purified firefly luciferase, luminescence inhibition | Potency, µM (series often up to 57.5 µM), inactives show top-dose activity change, negative = inhibition, hits mostly inhibitors | hit rate 4% among 1,400 | AID 720522; also: potency is read from the fitted curve at half-maximal effect; % is scaled to controls: 0 for no effect and ±100 for the full control effect; nearly all actives have a fitted effect of over 65% in size
A549 tox-2 – A549 cytotoxicity, Nrf2 inhibitor counterscreen | A549 ARE-Fluc cells, cytotoxicity counterscreen | Potency, µM (top dose mostly 46.1 µM), for the others: at the highest dose activity change, negative = cytotoxicity, actives largely listed as inhibitors | hit rate 2% among 1,400 | AID 720523 | shares compounds with Nrf2 block;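 also: potency is read from the fitted curve at half-maximal effect; cells exposed to compounds for 18 to 24 hours; % is scaled to controls: 0 for no effect and ±100 for the full control effect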
ARE-Fluc inh – confirmation of Nrf2 inhibitors in A549 ARE reporter cells; A549 ARE-firefly luciferase reporter, luminescence; Potency, µM (top dose mostly 46.1 µM), inactives show at the top dose activity change, negative = inhibition, hits mostly inhibitors; shares compounds with Nrf2 block; hit rate 74% among 1,400; also: potency is read from the fitted curve at half-maximal effect; % is scaled to controls: 0 for no effect and ±100 for the full control effect; nearly all actives have a fitted effect of over 65% in size
GR inh – inhibits human glutathione reductase in TrxR1 counterassay; shares compounds with TrxR1 inh-1; purified GR, DTNB reduction absorbance 405 nm kinetic; activity change, negative = inhibition, % at 57.1 µM; 55 tested, under 10 active
TrxR1 inh-2 – rat TrxR1 inhibition, primary screen retest; shares compounds with TrxR1 inh-1; recombinant TrxR1, NADPH fluorescence consumption, selenite substrate; Potency, µM, actives largely listed as inhibitors; hit rate 50% among 55; AID 652023
TrxR1 insulin – TrxR1 inhibition in insulin mechanism assay; shares compounds with TrxR1 inh-1; TrxR1 Trx-coupled insulin reduction, NADPH absorbance 340 nm; Potency, µM; hit rate 20% among 55;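 active = compounds with a measured potency under 100 micromolar; inconclusive = filed, but no rule given; inactive = potency at or above that, or unmeasurable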
TrxR1 inh-3 – blocks rat TrxR1 reduction of DTNB; shares compounds with TrxR1 inh-1; purified TrxR1, DTNB reduction, A412; hit rate 90% among 55; AID 652256; Potency, µM;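 active = a half-inhibiting concentration could be measured and was below 100 µM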
Resorufin autofl – counter-screen for mutant IDH1 inhibitors: fluorescence interference; inhibition of signal, % at 51.2 µM; shares compounds with IDH1 R132H inh; Resorufin detection reagent fluorescence interference, cell-free; 750 tested, under 10 active;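 also: 0% = wells with normal resorufin and full inhibition = wells lacking resorufin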
IDH1 WT – selectivity of mutant IDH1 inhibitors: human wild-type IDH1. shares compounds with IDH1 R132H inh. hit rate 9% among 750. AID 623995. WT IDH1 enzyme, NADPH diaphorase/resazurin fluorescence. Potency, µM (doses to about 115 µM), for the others: at the top dose activity change, negative = inhibition, actives largely listed as inhibitors;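 also: potency is read from the fitted curve at half-maximal effect; 0% = full WT IDH1 enzyme control and full inhibition = no enzyme wells; nearly all actives have a fitted effect of over 55% in size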
Target sequence (O75874 whole entry, looked up): as the sequence (O75874 whole entry R132H, stated change not applied) above, with H132R counted along it
IDH1 R132H conf – inhibits human mutant IDH1 enzyme in cherrypick confirmation. hit rate 83% among 750. AID 624002. shares compounds with IDH1 R132H inh. IDH1 R132H enzyme, NADPH diaphorase/resazurin fluorescence. Potency, µM (highest dose often 76.6 µM), for inactives: at the top dose activity change, negative = inhibition, usual class: inhibitors; also: potency is read from the fitted curve at half-maximal effect; nearly all actives have a fitted effect of over 50% in size
* hit, by the source's call; u = inconclusive; x = not tested or not shown; ! = not confirmed by another sample; [ ] = another dose, or the depositor's remark. In the library only some 3.1% were active in any assay of this set; here they are far more common. Unless noted, calls follow the shape of the dose curve; as a rule, active = well fitted curve in the direction sought with a large enough effect; inconclusive = small, poorly fitted or top-dose-only effect, or another doubt; inactive = no such curve, though single readings can be large; an effect the other way counts as inactive or inconclusive.

SMILES	Mito fusion yeast	TrxR1 substrate	TrxR1 inh-1	IDH1 R132H inh	Nrf2 block	A549 tox-1	others
CCN(CC)c1ncnc2c1ncn2[C@@H]1O[C@H](COP(=O)(O)OP(=O)(O)C(Br)(Br)P(=O)(O)O)[C@@H](O)[C@H]1O	4%	7%[57.1 µM]	16%[57.1 µM]	x	x	x
C[C@H]1CCC/C=C/[C@@H]2C[C@H](O)C[C@H]2[C@H](O)/C=C/C(=O)O1	9%	13%	u	28%	0.23µM*!	u	FLuc counter 3=1%;A549 tox-2=u
CCCc1[nH][nH]c(=O)c1C(c1ccccc1)C(C#N)C#N (configuration not stated)	-7%	6%[57.1 µM]	u	-6%	-15%	-13%
COc1cc(/C=C/c2nc3ccccc3c(=O)n2-c2ccc(Br)c(C)c2)ccc1O	x	3%[57.1 µM]	14%[57.1 µM]	0%	x	-1%
COc1ccc(CC2c3cc(OC)c(OC)cc3CCN2C)cc1O (configuration not stated)	-1%	4%	15%	-8%	11%	-1%
COC(=O)C1=C(c2cccc(OCc3ccccc3)c2)C[C@@H]2CC[C@H]1N2C(=O)NCc1cccc(OC)c1	u	-1%	13%	-2%[38.3 µM]	u	-6%
CC1=CC2OC3CC4OC(=O)C=CC=CC(C(C)O)OCC(O)C(C)CC(=O)OCC2(CC1O)C4(C)C31CO1 (configuration not stated)	x	1%	45µM*	0%	0.058µM*	x	FLuc counter 3=-13%;ARE-Fluc inh=0.052µM*
C=C(C)Cn1c(-c2cccc([N+](=O)[O-])c2)n[nH]c1=S	21%	-12%	-8%[57.1 µM]	14%	u	4%
O=C(COC(=O)c1ccc(O)cc1)Nc1ccc(Cl)cc1C(=O)c1ccccc1	u	5%[57.1 µM]	21%[57.1 µM]	58µM*	u	-6%	Resorufin autofl=-1;IDH1 WT=7%;IDH1 R132H conf=35µM*
Cn1cc(C=C(C#N)C#N)c2ccccc21	0%	3%	34%	-2%	-15%	-16%
CC1=CC2OC3CC4OC(=O)C=CC=CC(=O)OCCC(C)C(O)C(=O)OCC2(CC1O)C4(C)C31CO1 (configuration not stated)	x	2%[11.4 µM]	6%[11.4 µM]	-2%	0.073µM*	x	FLuc counter 3=-11%;ARE-Fluc inh=3.7µM*
S=c1[nH]c2cc(Br)cnc2[nH]1	-2%	5%[57.1 µM]	u	-6%	-3%	-6%
C[N+]1(C)CCc2cc3c(cc2C1C1OC(=O)c2c1ccc1c2OCO1)OCO3 (configuration not stated)	x	x	4%	x	x	x
COc1ccc(-c2nc(CN3C(=O)CN=C(c4ccccc4Cl)c4cc(Cl)ccc43)c(C)o2)cc1OC	x	2%	21%	u	u	-19%
O=C(Nc1cccc(Cl)c1)c1cnc2sc(N3CCCC3)nn2c1=O	x	1%[57.1 µM]	-1%[57.1 µM]	x	5.2µM*	-1%	FLuc counter 3=-3%;A549 tox-2=-11%;ARE-Fluc inh=4.6µM*
NC(=O)c1cc([N+](=O)[O-])cc([N+](=O)[O-])c1	x	5%	22%	27%	-18%	1%
NNC(=O)c1nc[nH]c1C(=O)Nc1ccc(Cl)cc1C(=O)c1ccccc1	0%	-1%	24%	9%	19%	13%
N#CC(C#N)=NNc1ccc(-n2ccc(C(F)(F)F)n2)cc1	-3%	-6%	20µM*	33µM*	16µM*	u	Resorufin autofl=3;IDH1 WT=79µM*;IDH1 R132H conf=25µM*
CC1=C[C@@H]2c3cccc4[nH]cc(c34)C[C@H]2N(C)C1	8%	27%	2.5µM*	3%	-3%	-5%	GR inh=-4;TrxR1 inh-2=u;TrxR1 insulin=49µM*;TrxR1 inh-3=2.2µM*
COc1ccc(C=C(C(=O)O)c2ccc(OC)cc2)cc1	x	7%[57.1 µM]	-6%	-7%	u	1%
